Binding signal data for five sequences are collected here from article PMC8384837, “Expanding the binding specificity for RNA recognition by a PUF domain”.

The first assay deals with PUM1 PUF domain R3-LWS (Homo sapiens, UniProt Q14671 828-1176, C935L;R936W;Q939S). The assay is described as follows: yeast three-hybrid, YBZ-1, SC-Leu-His + 0.5 mM 3-AT, 4 days. The note with it: tags: N-Gal4 AD-HA kept; label: inside an RPR1-promoter hybrid RNA with tandem MS2 sites; ssRNA. The essentials:
(§1)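 Pumilio-1 PUF domain libraries, randomized (NNK) at the three base-contacting residues of each repeat, were co-expressed with matching RNA elements from a centromeric plasmid in strain YBZ-1 (LexA–MS2 coat fusion, HIS3 reporter). Transformants were plated on SC-Leu (input) and SC-Leu-His + 0.5 mM 3-AT (selection) for four days, and repeat regions were PCR-amplified and Illumina-sequenced. The interaction score is the log2 change in variant frequency from input to selection, with pseudocount 1 where absent.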
For “GGCUAGAACUAGUGGAUCCCCCGGCGCCCGGCGGCUCGAGCCCGGGUAAGUGUAAGUAGUCUGCAUGCCGCCGGGCGCCAUGCCUGCAGGUCGACUCUAGAAAACAUG”, the binding signal is 6.62 log2 enrichment (interaction score). Same read-out and setting: next, “GGCUAGAACUAGUGGAUCCCCCGGCGCCCGGCGGCUCGAGCCCGGGUAAGUGUAAUUAGUCUGCAUGCCGCCGGGCGCCAUGCCUGCAGGUCGACUCUAGAAAACAUG”: 4.58 log2 enrichment (interaction score).

“GGCUAGAACUAGUGGAUCCCCCGGCGCCCGGCGGCUCGAGCCCGGGUAAGUGUAAAUAGUCUGCAUGCCGCCGGGCGCCAUGCCUGCAGGUCGACUCUAGAAAACAUG”: the binding signal is 4.31 log2 enrichment (interaction score).

The target in the next assay is PUM1 PUF domain R4-SPM (Homo sapiens, UniProt Q14671 828-1176, N971S;H972P;Q975M). The description is as above. The note with it: tags: N-Gal4 AD-HA kept; label: inside an RPR1-promoter hybrid RNA with tandem MS2 sites; ssRNA. The essentials:
as §1
“GGCUAGAACUAGUGGAUCCCCCGGCGCCCGGCGGCUCGAGCCCGGGUAAGUGUAUAUAGUCUGCAUGCCGCCGGGCGCCAUGCCUGCAGGUCGACUCUAGAAAACAUG”: the binding signal was 3.22 log2 enrichment (interaction score). Still for that read-out and setting: the figure for “GGCUAGAACUAGUGGAUCCCCCGGCGCCCGGCGGCUCGAGCCCGGGUAAGUGUAAAUAGUCUGCAUGCCGCCGGGCGCCAUGCCUGCAGGUCGACUCUAGAAAACAUG” is 3.49 log2 enrichment (interaction score); for “GGCUAGAACUAGUGGAUCCCCCGGCGCCCGGCGGCUCGAGCCCGGGUAAGUGUACAUAGUCUGCAUGCCGCCGGGCGCCAUGCCUGCAGGUCGACUCUAGAAAACAUG” it is 0.15 log2 enrichment (interaction score).
